High-throughput results deposited in PubChem by National Center for Advancing Translational Sciences (NCATS).
Cruzain Triton: blocks cruzain activity in presence of Triton detergent | P25779 | purified cruzain, Z-FR-AMC fluorescence, 0.01% Triton | Potency, µM, inactives show max response, negative = inhibition, most hits filed as inhibitors | 0.43% of 200,000 active | AID 1478;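 also: plate controls were neutral wells for no effect and buffer without enzyme for full effect; nearly all actives have a fitted effect of over 40% in size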
Target sequence (P25779 123-467 limits assumed): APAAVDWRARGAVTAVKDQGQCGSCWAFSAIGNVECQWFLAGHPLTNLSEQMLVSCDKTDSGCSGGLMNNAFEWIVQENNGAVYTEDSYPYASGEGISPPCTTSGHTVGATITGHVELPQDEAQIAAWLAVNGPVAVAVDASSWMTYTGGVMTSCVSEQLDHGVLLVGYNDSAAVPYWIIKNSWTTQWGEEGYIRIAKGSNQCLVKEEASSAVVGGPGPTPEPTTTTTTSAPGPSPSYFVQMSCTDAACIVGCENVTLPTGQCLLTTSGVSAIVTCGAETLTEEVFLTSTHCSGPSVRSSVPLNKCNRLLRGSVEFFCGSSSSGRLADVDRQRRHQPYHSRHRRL
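Compounds were screened in titration against cruzain (1.5 nM) with 0.01% Triton X-100 to counter colloidal aggregation. Activity was the AMC fluorescence increase over 60 s after adding 2 uM Z-FR-AMC at pH 5.5.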
Cruzain inh noDet: inhibitors of Trypanosoma cruzi cruzain without detergent; purified cruzain, Z-FR-AMC fluorescence, no detergent; Potency, µM, for inactives: max response, negative = inhibition, most hits filed as inhibitors; 2.3% of 200,000 active;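 also: plate controls were enzyme without inhibitor for no effect and buffer without enzyme for full effect; nearly all actives have a fitted effect of over 40% in size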
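Detergent-free condition (0.00005% Triton X-100) in acetate buffer pH 5.5 with DTT. 1.5 nM enzyme and compound were pre-mixed 15 min, then 2 uM Z-FR-AMC substrate added; reaction progress from fluorescence change between first and third reads (60 s).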
The depositor's hits bear a star; ? = inconclusive. Rows were chosen to be rich in hits. Some 2.5% of all compounds tested hit in one or more screens of this group. Calls follow the shape of the dose curve; as a rule, active = well fitted curve in the direction sought with a large enough effect; inconclusive = small, poorly fitted or top-dose-only effect, or another doubt; inactive = no such curve, though single readings can be large; an effect the other way counts as inactive or inconclusive. Potency is read from the fitted curve at half-maximal effect.

SMILES	Cruzain Triton	Cruzain inh noDet
COc1ccccc1/C=C\C=N\n1c(-c2ccc(Cl)cc2Cl)n[nH]c1=S	-0.8%	31.6µM*
CCC(C)NC(=O)c1cc(-c2cccc(OC)c2)on1 (centres undefined)	-4.3%	-3.7%
O=C(NCCc1ccc(Cl)cc1)C(=O)NCC(c1ccc2c(c1)OCO2)N1CCOCC1 (centres undefined)	0.4%	17.9%
Cc1ccc(S(=O)(=O)N2CCC(N3CCN(Cc4ccccc4)C(=O)C3=O)CC2)cc1C	3.9%	-2.8%
COc1cc2c(cc1NC(=O)c1ccc3c(c1)OCO3)oc1ccccc12	-8.6%	?
COc1ccccc1-c1nnc(SCC(=O)c2ccc(Cl)cc2)n1-c1ccccc1	-4.4%	25.1µM*
CC(=O)[C@H]1CC[C@@H]2[C@]1(C)CC=C1[C@@]23C=C[C@]2(C[C@H](O)CC[C@@]12C)[C@H](C(=O)O)[C@@H]3C(=O)O	-3.3%	-3.1%
COc1ccc(-c2cc3ccccc3oc2=O)cc1NC(=S)NC(=O)c1ccc2c(c1)OCCO2	-2.5%	12.6µM*
CC(C)(C)c1ccc(C(=O)NC(=S)Nc2sc3c(c2C#N)CCC3)cc1	-4.1%	10µM*
O=C(CCn1c(=O)oc2ccccc21)Nc1nc2ccccc2s1	-8.1%	10.0%
O=C(NCCc1ccc(Cl)cc1)c1cc2c(s1)-c1ccccc1OC2	-22.0%	?
Cc1sc2nc(COC(=O)c3ccc(N4CCCC4)c([N+](=O)[O-])c3)[nH]c(=O)c2c1C	-7.3%	?
CCn1c2ccccc2c2cc(NC(=O)Cc3ccc(S(=O)(=O)N4CCOCC4)s3)ccc21	-2.1%	15.8µM*
O=C(c1ccc(F)cc1)c1ccc(N2CCCC2)cc1	-6.5%	2.3%
CCCCN(C)C(=O)Cn1cnc2sc(C)c(S(=O)(=O)N3CCC(C)CC3)c2c1=O	-1.5%	5.6%
Cn1cc(/C=C2\SC(=S)N(NC(=O)c3ccccc3Cl)C2=O)c2ccccc21	-2.8%	10µM*
O=C(COC(=O)/C=C/c1ccc(OC(F)F)cc1)Nc1ccc(S(=O)(=O)N2CCCC2)cc1	-3.5%	-0.9%
CCC(C)NC(=O)Cn1ncc2c([nH]c3ccc(C)cc32)c1=O (centres undefined)	-0.8%	6.4%
CCCCOC(=O)Nc1nnc(-c2ccccc2OC)s1	2.4%	15.8µM*
O=C(NCC#CCOCc1ccccc1)c1ccccc1	11.2µM*	12.6µM*
CCOc1ccc(NS(=O)(=O)c2ccc3[nH]cc(C(=O)NCCc4ccccc4)c(=O)c3c2)cc1	-2.2%	14.1%
CCOC(=O)C1CCN(C(=O)C2CCN(S(=O)(=O)c3c(C)noc3/C=C/c3ccc(C)cc3)CC2)CC1	-6.6%	?
CN(C)c1ccc(/C=N/c2cc(-c3ccccc3)nn2-c2ccccc2)cc1	-5.1%	20µM*
COc1ccc2nc3oc(C(=O)N(C)c4ccc(Cl)cc4)cc3cc2c1	-2.5%	-5.5%
O=C(CCCN1C(=O)/C(=C/c2cccs2)SC1=S)NNC(=O)c1ccccc1O	-4.1%	-12.5%
SMILES	Cruzain Triton	Cruzain inh noDet
CCN1CCc2nc(NC(=O)C(c3ccccc3)c3ccccc3)sc2C1	-0.1%	-7.4%
CC(=O)O[C@@H]1C(CO[Si](C)(C)C(C)(C)C)=C(Br)C(=O)[C@@H]2O[C@]12C	1.6%	-8.1%
Cc1nn(-c2ccccc2)c(Cl)c1/C=N/Nc1ccc(S(=O)(=O)Nc2ccccc2C(=O)O)cc1[N+](=O)[O-]	14.1µM*	?
CCc1ccc(N2C(=O)CSC23C(=O)N(Cc2ccc(C)cc2)c2ccccc23)cc1 (centres undefined)	-8.6%	-25.6%
COc1ccccc1C(=O)N(c1ccc(C)cc1)S(=O)(=O)c1ccc(Cl)cc1	-5.8%	-15.0%
COc1ccc(C2C=C(C34CC5CC(CC(C5)C3)C4)NC(=S)N2)cc1 (centres undefined)	-3.3%	25.1µM*
C#CCOc1c(Cl)cc(/C=N/NC(N)=S)cc1OCC	2µM*	0.631µM*
CCN(CC)CCCCn1c(-c2ccccc2)nc2c(NCc3ccccc3)nc(C)nc21	-14.1%	-4.5%
C/C(=N\N=C1/NC(=O)C(C)S1)c1ccc([N+](=O)[O-])cc1 (centres undefined)	25.1µM*	15.8µM*
COc1ccc(NC(=O)CN2C(=O)C(c3ccc(C(C)(C)C)cc3)=NC2(C)C)cc1Cl	-4.7%	1.2%
COC(=O)Cn1c(=NC(=O)c2ccc([N+](=O)[O-])s2)sc2cc(Br)ccc21	-4.2%	10µM*
CCOC(=O)c1nc(Nc2ccc(C(=O)OC(C)C)cc2)c2ccccc2n1	-11.1%	?
Cc1ccccc1C(=O)OCc1cc(=O)n2nc(C3CC3)sc2n1	-2.0%	7.2%
C#CCOCCOCCOCCNc1nc(N2CCN(C(=O)Cn3cc(CCCN=C(N)N)nn3)CC2)nc(N2CCN(C(=O)[C@H]([C@@H](C)CC)n3cc(CCCN=C(N)N)nn3)CC2)n1	25.1µM*	20µM*
FC(F)(F)c1cnc(-c2cnc3c(-c4ccc(Cl)cc4)cnn3c2)c(Cl)c1	4.7%	10µM*
CCc1nnc(NS(=O)(=O)c2ccc(NC(=S)NC(=O)c3ccc(Br)cc3)cc2)s1	?	7.0%
Cc1ccc2oc3c(c(=O)c2c1)C(c1cccc(Br)c1)N(Cc1ccco1)C3=O (centres undefined)	7.1%	25.1µM*
COc1ccc(-c2cn3cccnc3n2)cc1F	-21.5%	20µM*
O=C(c1ccc(Cl)cc1)N1CCC(c2nc3ccccc3o2)CC1	-6.7%	5.5%
COc1ccc(-c2cc3ccc(O)c(CN4CCCCC4C)c3oc2=O)cc1OC (centres undefined)	1.7%	-1.7%
N#C/C(=C\c1ccc(OC(=O)c2ccc(Br)s2)cc1)c1nc2ccccc2[nH]1	-4.3%	5.01µM*
Cc1ccc(NC(=S)N2CCCC(c3nc4ccc(C)cc4[nH]3)C2)c(C)c1 (centres undefined)	?	-26.0%
N#Cc1nc(-c2cccc3ccccc23)oc1N1CCCCC1	-3.4%	?
CCCCCCCCCCCCCC(=O)N[C@@H](C)[C@H](O)c1ccccc1	-3.8%	-0.7%
Cc1cc(NC(=O)CSc2nc(C(C)C)nc3sc(C)c(C)c23)no1	1.4%	10.6%
SMILES	Cruzain Triton	Cruzain inh noDet
COc1cc(OC)c2c(-c3cccc(-c4ccc(C(C)=O)cc4)c3)cc(=O)oc2c1	3.5%	?
O=C(CSc1ccc(-c2nc3ccccc3[nH]2)cn1)Nc1ccc(S(=O)(=O)N2CCCC2)cc1	-3.6%	31.6µM*
Cc1ccc(NC(=O)Cn2c(=O)n(Cc3ccc(C(=O)NCc4ccc5c(c4)OCO5)cc3)c(=O)c3ccccc32)cc1	-3.9%	?
Cn1cc(S(=O)(=O)N2CCCCCC2)cc1C(=O)Nc1ccccc1F	-4.3%	-4.4%
COc1ccc(C(=O)Nc2ccc(NC(=O)c3cccs3)cc2)cc1OC	-1.2%	-26.7%
COC(=O)c1sccc1S(=O)(=O)N(CC(=O)NCc1ccc(F)cc1)c1ccc(C)c(C)c1	-0.1%	-4.8%
CCN(CC)S(=O)(=O)c1ccc(C(=O)NCCSc2c(-c3ccc(F)cc3)[nH]c3ccccc23)cc1	1.8%	-62.1%
Cc1ccc2oc(-c3ccc(Cl)c(NC(=O)c4cc5ccccc5o4)c3)nc2c1	0.0%	6.6%
COc1cc(NC(=S)NC(=O)c2ccc(F)cc2)ccc1NC(=O)c1ccco1	2.2%	?
COc1ccc(Br)cc1CNC(=O)CCCn1c(=O)c2cccn2c2cccnc21	-5.7%	1.3%
COc1nc(Oc2ccc(C(=O)O)cc2)nc(Oc2ccc(C(=O)O)cc2)n1	5.1%	-6.9%
Cc1nn(-c2ccccc2)c(N2CCCC2)c1/C=N/NC(=O)c1cc(-c2ccccn2)nc2ccccc12	-5.5%	5.9%
c1ccc(N/N=C(\Cc2nc3ccccc3[nH]2)c2ccccc2)cc1	-16.0%	-27.5%
Cc1cccc(N2CCN(C(=O)c3ccc(Cl)c(S(=O)(=O)N4CCc5ccccc5C4)c3)CC2)c1C	-4.0%	10µM*
Cc1ccc2nc(-c3ccc(NC(=O)CSc4ccccc4)cc3)[nH]c2c1	10µM*	?
O=C1c2ccccc2C(=O)N1OS(=O)(=O)c1ccccc1	?	7.94µM*
CCC(Sc1nc2ccccc2c2nc(-c3ccccc3)nn12)C(=O)Nc1cccc(OC)c1 (centres undefined)	3.4%	-2.4%
